# CYP2C19 act – increases human CYP2C19 enzyme activity; recombinant CYP2C19, luciferin-H EGE luminescence; active compounds read high; 0 = fully inhibited enzyme, 1 = untreated enzyme; 96,000 tested, under 10 active; activation factor at 5 µM; P33261;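 active = activation factor of at least 2 at 5 µM in the primary screen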;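 note: 0 = wells with 2.5 mM tranylcypromine and 1 = vehicle-only wells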
# CYP2C9 inhib – inhibitors of human CYP2C9; CYP2C9 Supersomes, luciferin-H conversion, luminescence; inhibition, % at 5 µM; actives 20% (n = 96,000);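 active = blocking of liver enzyme CYP2C9 beyond about 50% at 5 µM, limit read from the data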
# Target sequence (P11712 whole entry, looked up): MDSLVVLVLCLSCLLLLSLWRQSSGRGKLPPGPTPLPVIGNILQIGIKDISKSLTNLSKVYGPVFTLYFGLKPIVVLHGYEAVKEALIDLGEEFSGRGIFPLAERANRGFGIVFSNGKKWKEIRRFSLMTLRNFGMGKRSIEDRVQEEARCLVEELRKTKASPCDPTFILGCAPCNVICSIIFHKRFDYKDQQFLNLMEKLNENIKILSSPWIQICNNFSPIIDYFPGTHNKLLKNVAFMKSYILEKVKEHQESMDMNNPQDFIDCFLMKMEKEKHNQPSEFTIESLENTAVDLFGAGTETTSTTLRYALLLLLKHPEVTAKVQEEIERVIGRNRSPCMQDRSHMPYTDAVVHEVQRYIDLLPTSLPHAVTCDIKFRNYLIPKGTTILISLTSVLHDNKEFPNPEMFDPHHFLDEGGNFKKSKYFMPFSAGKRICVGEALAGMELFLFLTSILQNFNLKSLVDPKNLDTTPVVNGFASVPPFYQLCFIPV
# CYP2C19 inhib – human CYP2C19 inhibition | P33261 | CYP2C19 Supersomes, luciferin-H EGE luminescence, 30 min | inhibition, % at 5 µM | actives 21% (n = 96,000) | AID 778;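 active = CYP2C19 inhibition above a set limit at 5 µM in the primary screen, cut at about 50% in these data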;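 note: plate controls were negative control wells for no effect and 2.5 mM tranylcypromine positive control for full effect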
# CYP2C9 activ – CYP2C9 (human) activation; P11712; actives 1.4% (n = 96,000); recombinant CYP2C9, luciferin-H conversion, luminescence; active compounds read high; factor 1 = untreated enzyme, 0 = blocked; activation factor at 5 µM;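 active = activation factor of 2 or more for CYP2C9 at a 5 µM dose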;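 note: 0 = sulfaphenazole-blocked wells and 1 = vehicle-only wells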
# * = called active by the depositor. The list is not random: actives were taken first. Their share in the collection is about 31%.
SMILES,CYP2C19 act,CYP2C9 inhib,CYP2C19 inhib,CYP2C9 activ
CCCCCn1c(=O)c(C(=O)NCc2ccncc2)c(O)c2ccccc21,0.3,73.6*,70.8*,0.3
CCN(CCNc1ccc([N+](=O)[O-])c2cccnc12)S(=O)(=O)c1ccc(Cl)cc1,0.4,50.9*,60.9*,0.5
O=C(NC(Cc1ccccc1)C(=O)N1CCC2(CC1)OCCO2)C1CCCCC1 (centres undefined),0.8,15.2,18.0,0.8
CCC(CO)Nc1ccc([N+](=O)[O-])c2cccnc12 (centres undefined),0.4,26.8,57.5*,0.7
Cc1ccc(-n2c(O)c(C=Nc3ccc(S(=O)(=O)N(C)C)cc3)c(=O)[nH]c2=O)cc1,1.1,-1.6,-8.7,1
O=C(COc1ccc(S(=O)(=O)N2CCCCC2)cc1)N1CCN(Cc2ccccc2)CC1,1,10.8,2.3,0.9
Cc1ccc(CN2CC3CC(C2)c2cccc(=O)n2C3)cc1 (centres undefined),0.6,33.0,44.4,0.7
CCN1CCC2(CC1)NC(CO)(CO)CO2,0.9,7.5,11.7,0.9
O=c1cc(C(F)(F)F)c2cc3c4c(c2o1)CCCN4CCC3,0.7,-12.9,32.8,1.1
CCN(CC)P(=O)(NC(=O)C(Cl)(Cl)Cl)N(CC)CC.[Cl-].[Cl-].[Cl-].[Nd+3],0.9,90.3*,10.7,0.1
Cn1nc(-c2ccc(OCC(=O)N3CCN(Cc4ccccc4)CC3)cc2)c2ccccc2c1=O,0.2,78.8*,80.2*,0.2
O=c1[nH]c2c(c(=O)n1C1CCCCC1)CCC2,0.8,-6.6,24.6,1.1
COc1cc(/C=C2\C(=O)NC(=O)N(c3ccccc3)C2=O)cc(OC)c1OC,0.9,-18.7,7.4,1.2
COc1ccc(N=C(C)c2c(O)n(C)c(=O)n(C)c2=O)c(OC)c1,0.9,19.4,9.8,0.8
CCC(=NCc1ccco1)c1c(O)n(-c2ccccc2)c(=O)[nH]c1=O,0.5,8.4,54.0*,0.9
Cc1cccc(CN2CCN(Cc3ccc(Cl)cc3)CC2)c1,0.8,7.5,17.8,0.9
O=S(=O)(c1ccccc1)N1CN2CCN(C2)C1,0.9,5.1,6.4,0.9
Cc1cc(O)c(CN2CCN(c3ccccc3)CC2)cc1C,0.6,20.0,37.7,0.8
COc1ccc(-n2c(O)c(C(C)=NCc3ccco3)c(=O)[nH]c2=O)cc1,0.9,13.1,14.8,0.9
C=CCOC(=O)C1=C(C)OC(N)=C(C#N)[C@@]12C(=O)N(CC(N)=O)c1ccccc12,0.6,8.9,44.0,0.9
Oc1ccc(Cl)cc1CN1CCN(Cc2ccccc2)CC1,0.1,56.3*,90.2*,0.4
FC(F)(F)c1ccccc1CN1CCN(Cc2ccccc2)CC1,0.3,12.1,68.7*,0.9
Cc1cc(C=C2C(=O)N(C)C(=S)N(C)C2=O)c(C)n1C1CCCC1,0.9,29.3,10.7,0.7
CCOP(=O)(C#CC(C)(C)C)C(O)(c1ccccc1)C(F)(F)F (centres undefined),1.2,-28.6,-24.5,1.3
CC1(C)CN=C(Nc2ccc(F)c(F)c2)S1,0.4,25.9,61.6*,0.7
SMILES,CYP2C19 act,CYP2C9 inhib,CYP2C19 inhib,CYP2C9 activ
COc1ccc(CN2CCN(c3ccccc3)CC2)c(C)c1C,0.2,-2.9,83.1*,1
COC(=O)C1=C(N)OC(C)=C(C(C)=O)C12C(=O)N(C)c1ccccc12 (centres undefined),1,16.8,-3.9,0.8
COC(=O)C1=C(N)Oc2c(c(=O)oc3ccccc23)[C@]12C(=O)N(C)c1ccccc12,0.3,68.5*,67.8*,0.3
O=C(C(Cc1ccccc1)NS(=O)(=O)c1ccc(F)cc1)N1CCC2(CC1)OCCO2 (centres undefined),0.2,36.8,80.0*,0.6
O=C1N(CN2CCOCC2)c2ccccc2C1(O)c1c[nH]c2ccccc12 (centres undefined),0.8,2.0,18.3,1
CCCCCn1c(=O)c(C(=O)Nc2ccncc2)c(O)c2ccccc21,0.7,37.7,27.2,0.6
O=[N+]([O-])c1ccccc1CNCCc1ccc(F)cc1,0.1,-3.0,85.6*,1
CC1=NN(c2ccccc2)C(=O)/C1=C/c1c(O)[nH]c(=S)[nH]c1=O,0.9,29.6,5.0,0.7
O=c1cccc2n1CC1CC2CN(Cc2c(Cl)cccc2Cl)C1 (centres undefined),0,70.0*,97.2*,0.3
Cn1cc(C(=O)c2ccccc2)c2ccccc21,0.8,-192.1,22.6,2.9*
O=c1[nH]c(=O)n(CCC2=CCCCC2)c(O)c1C=NC1CCN(Cc2ccccc2)CC1,0.7,80.2*,31.3,0.2
COCCOC(=O)c1c(C)oc2ccc(OC(=O)N(C)C)cc12,0.4,41.8,62.7*,0.6
COc1ccccc1-n1c(O)c(C=Nc2c(C)n(C)n(-c3ccccc3)c2=O)c(=O)[nH]c1=O,1,-12.6,-1.0,1.1
CCOc1ccccc1N1C(=O)NC(=O)/C(=C/c2ccc3c4c(cccc24)CC3)C1=O,0.9,-306.3,6.6,4.1*
CC12CN3CC(C)(CN(C1)C3c1cccs1)C2O (centres undefined),0.4,-7.8,58.2*,1.1
CC(C)NS(=O)(=O)c1ccc(OCC(=O)N2CCN(Cc3ccccc3)CC2)c(Cl)c1,0.5,71.4*,54.0*,0.3
Cc1ccc(O)c(CN2CCN(c3ccccc3)CC2)c1,0.1,72.0*,92.7*,0.3
O=C(Nc1cccc2ccccc12)c1nn(C23CC4CC(CC(C4)C2)C3)cc1Br,0.6,3.4,35.9,1
Cc1cc2c(C(F)(F)F)cc(=O)oc2c2c1NCCC2,0.9,-142.8,6.1,2.4*
CCC(=NCc1ccco1)c1c(O)n(-c2ccc(C)cc2)c(=O)[nH]c1=O,0.8,17.7,24.2,0.8
Cc1cc(/C=C2\C(=O)NC(=O)N(C)C2=O)c(C)n1-c1ccc2c(c1)OCO2,1.1,-3.6,-5.1,1
CC(=NCc1ccco1)c1c(O)n(-c2ccccc2)c(=O)[nH]c1=O,0.4,11.8,56.5*,0.9
Cc1ccc(N(C)C(=O)Oc2cccc3cccnc23)cc1,0.1,48.7,87.1*,0.5
Cn1cccc1CN1CCN(C(=O)COc2ccccc2)CC1,0.9,0.9,6.8,1
CCOC(=O)C1=C(C)N(C)C2(C)CC1c1ccccc1O2 (centres undefined),0.8,15.7,21.4,0.8
SMILES,CYP2C19 act,CYP2C9 inhib,CYP2C19 inhib,CYP2C9 activ
COc1cc(/C=N/NC(=O)CN2CC(c3ccccc3)CC2=O)ccc1OC(=O)N(C)C (centres undefined),1,-24.0,-2.8,1.2
Cc1ccc2cccc(OC(=O)N(C)c3ccccc3)c2n1,0.1,27.6,89.8*,0.7
CP(=O)(O)CCCN,0.4,24.2,61.4*,0.8
CSc1ccc(C(=O)C(C)(C)N2CCOCC2)cc1,0.1,23.4,92.3*,0.8
CN1C(=O)C(C2(C#N)CCCCC2)C(=O)N(C)C1=O,1.2,-15.7,-16.9,1.2
O=C(CCCC1=NS(=O)(=O)c2ccccc2N1)N1CCC2(CC1)OCCO2,1,1.6,-1.0,1
CCCNS(=O)(=O)c1ccc(OCC(=O)N2CCN(Cc3ccccc3)CC2)cc1,0.8,51.8*,22.4,0.5

# Compound activity from PubChem BioAssay.
